Assay results reported in PubChem BioAssay AID651718 (The Scripps Research Institute Molecular Screening Center, 2012).
Screen size: about 360,000 compounds; about 2,700 (0.75%) were called active. No stated cut-off is given here; in the data, active means inhibition above about 4.5%; inactive means the rest. Many of the other results were omitted from the sample, so actives are more common in it than they were.

Test system: Methionine sulfoxide reductase A (Bos taurus)
Assay: inhibition of methionine sulfoxide reductase A – biochemical, absorbance, bovine, HTS, primary screen (AID 651718);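 further: 0% = vehicle wells with enzyme and 100% = reference inhibitor wells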
Conditions: purified bovine MsrA, absorbance read-out; at 15.5 µM; stronger effect = higher value

| Structure (SMILES) | inhibition |
| --- | --- |
| CCCCC(=O)N/N=C/c1c(O)n(CC)c(=S)n(CC)c1=O | 5.43% (active) |
| Brc1ccc2c(c1)CNCc1cnnn1-2 | -0.08% (inactive) |
| CCN(CC)C(=O)[C@@H]1C=C2c3cccc4[nH]c(Br)c(c34)C[C@H]2N(C)C1 | 0% (inactive) |
| CCC(C)NC1(c2ccccc2)CCCCC1 (stereo not given) | -0.91% (inactive) |
| COc1ccc(C(=O)C2CCCN(Cc3ccc(C)s3)C2)cc1OC (stereo not given) | 4.73% (active) |
| COC1C(O)C(C)OC(OC2CCC3(C=O)C(CCC4C3CCC3(C)C(C5=CC(=O)OC5)CCC43O)C2)C1O (stereo not given) | 0.09% (inactive) |
| COc1cc(OC)cc(C(=O)NCCN2CCC3(CC2)C(=O)NCN3c2ccccc2)c1 | 0% (inactive) |
| COc1ccc2c(c1)[C@@]13CCCCC1[C@@H](C2)NCC3 (stereo not given in full) | 0.27% (inactive) |
| Clc1ccc([C@@H]2CC3CCC2N3)cn1 (stereo not given in full) | -0.82% (inactive) |
| CS(=O)(=O)N1CCC2CCNC2C1 (stereo not given) | 0.9% (inactive) |
| Cc1cc(N2CCNC[C@@H]2C)ccc1N1CC[C@H](O)C1 | 0% (inactive) |
| O=S(=O)(c1ccccc1)N1CCC2CCNC2C1 (stereo not given) | -0.74% (inactive) |
| COc1cccc(CN2CCCC(C(=O)c3ccccc3SC)C2)c1O (stereo not given) | 1.68% (inactive) |
| Cc1ccc(CN2CCCC(C(=O)c3ccc4c(c3)OCO4)C2)cc1C (stereo not given) | 0.84% (inactive) |
| CCOc1ccc(-c2cc(C)[n+](CCN(CC)CC)c(-c3ccc(OCC)cc3)c2)cc1 | 5.24% (active) |
